This note sets out measurements from PubChem BioAssay (NCATS).

Calls of active or inactive are those of the source. Calls come from the whole dose curve.

What all share (experiment): Confirmatory Screen for Target Class Profiling of Small Molecule Inhibitors of Methyltransferases (AID 1745852); for activity change, negative = inhibition: % is set by controls: 0 for no effect and ±100 for the full control effect
For test [1], the target named is Catechol O-methyltransferase (Homo sapiens) (UniProt P21964). To be noted: MTase-Glo luminescence, SAH detection, recombinant enzyme; measured here: COMT max response; stronger effect = lower value.
The target of test [2] is Guanidinoacetate N-methyltransferase (Homo sapiens) (UniProt Q14353). To be noted: MTase-Glo luminescence, SAH detection, recombinant enzyme; activity change, negative = inhibition: at 57.3 µM (top of the series) unless noted; series mostly up to 57.3 µM.
Test [3] deals with Nicotinamide N-methyltransferase (Homo sapiens) (UniProt P40261). The settings on record: MTase-Glo luminescence, SAH detection, recombinant enzyme; measured here: NNMT max response; stronger effect = lower value.
The target of test [4] is Phenylethanolamine N-methyltransferase (Homo sapiens) (UniProt P11086). To be noted: MTase-Glo luminescence, SAH detection, recombinant enzyme; measured here: PNMT max response; stronger effect = lower value.
Potency is the fitted concentration of half-maximal effect.

Chain of Nicotinamide N-methyltransferase (Homo sapiens) (P40261 whole entry, looked up): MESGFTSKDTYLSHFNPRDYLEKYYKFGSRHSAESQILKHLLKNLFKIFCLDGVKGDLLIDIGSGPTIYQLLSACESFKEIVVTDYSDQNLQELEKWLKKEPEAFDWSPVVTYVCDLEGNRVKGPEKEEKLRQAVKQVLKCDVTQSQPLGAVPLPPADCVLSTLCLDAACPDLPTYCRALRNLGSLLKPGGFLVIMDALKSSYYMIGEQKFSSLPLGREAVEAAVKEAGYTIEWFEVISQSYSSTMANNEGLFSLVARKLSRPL
Chain of Phenylethanolamine N-methyltransferase (Homo sapiens) (P11086 whole entry, looked up): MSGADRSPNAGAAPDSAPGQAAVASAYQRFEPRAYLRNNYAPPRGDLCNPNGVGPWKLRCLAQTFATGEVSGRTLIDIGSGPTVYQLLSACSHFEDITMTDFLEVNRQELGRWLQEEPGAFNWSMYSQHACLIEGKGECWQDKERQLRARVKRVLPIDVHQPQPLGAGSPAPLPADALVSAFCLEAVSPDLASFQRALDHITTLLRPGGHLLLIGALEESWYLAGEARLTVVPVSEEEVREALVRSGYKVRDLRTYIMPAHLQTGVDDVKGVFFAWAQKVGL
Chain of Catechol O-methyltransferase (Homo sapiens) (P21964 whole entry, looked up): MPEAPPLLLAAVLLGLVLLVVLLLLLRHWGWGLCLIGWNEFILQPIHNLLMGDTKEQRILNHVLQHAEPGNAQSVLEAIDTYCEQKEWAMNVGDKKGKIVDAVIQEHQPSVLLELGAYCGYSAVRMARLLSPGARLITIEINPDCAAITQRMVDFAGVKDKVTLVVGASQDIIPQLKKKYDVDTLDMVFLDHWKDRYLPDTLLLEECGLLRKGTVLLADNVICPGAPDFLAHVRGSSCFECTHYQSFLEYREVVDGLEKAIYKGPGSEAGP

As to `CC(C)(O)c1ccc2c(c1)ncn2-c1cccc(-c2ccccc2C#N)c1`, the activity in test [1] was -35.9%; in test [3], -41.8%; in test [4], -37.6%. In addition, the Potency in test [2] is 27.1 µM (active).
In the case of `N#CSc1cc(SC#N)c(N)nc1N`, the activity in test [1] is -83.2%; in test [3], -72%; in test [4] it was -48.1%. Also, the Potency in test [2] is 4.08 µM (active).
`COc1cc2nc(N3CCN(C(=O)c4ccco4)C4CCCCC43)nc(N)c2cc1OC` (stereo unspecified): the activity is -2.31% in test [1], -31.3% in test [3] and 0.0711% in test [4]. For the same compound, the activity change, negative = inhibition in test [2] came to 0%.
For `Cc1nnc(C[C@@H]2C=C(c3ccc(Cl)cc3)c3ccccc3-n3c(C)nnc32)o1`, the values for the activity in test [1], in test [3] and in test [4] were -1.31%, -21% and 3.69%, respectively. Moreover, the Potency entry in test [2] was “inactive”.
With `CC(=O)OC/C(=C/C(=O)O)CC[C@@H]1C(C=O)=CC[C@@H]2C(C)(C)CCC[C@@]12C`, the activity in test [1] is -75.1%; in test [3], -14%; in test [4] it was -7.72%. The activity change, negative = inhibition in test [2] is -3.55%.
On to `O=C(c1ccccc1)c1c(O)cc(O)cc1O[C@@H]1O[C@H](CO)[C@@H](O)[C@H](O)[C@H]1O`, for which the values for the activity in test [1], in test [3] and in test [4] were -80.6%, -5.29% and -6.01%, respectively. Further, the activity change, negative = inhibition in test [2] was -2.61%.
As to `CC1(C)CC[C@]2(C(=O)O)CC[C@]3(C)C(=CCC4[C@@]5(C)C[C@@H](O)[C@H](O)C(CO)(CO)C5CC[C@]43C)C2[C@@H]1O` (stereo partly specified), the activity is -63.1% in test [1], 0% in test [3] and 6.04% in test [4]. In test [2], the activity change, negative = inhibition came to 0% [at 29.8 µM].
As to `COc1cc2c(Nc3cc(F)c(Cl)c(Cl)c3)ncnc2cc1OCC1CCCN(C)CCC1`, the activity was -15.2% in test [1], -13.9% in test [3] and -10.4% in test [4]. Also, the activity change, negative = inhibition in test [2] is -2.91%.
Consider `CCc1c(Cl)c(O)c(Cl)c(O)c1C(=O)O[C@H]1[C@H](O)[C@H](OC)[C@H](OC/C2=C\C=C\C[C@H](O)/C(C)=C\[C@H](CC)[C@@H](O[C@@H]3OC(C)(C)[C@@H](OC(=O)C(C)C)[C@H](O)[C@@H]3O)/C(C)=C/C(C)=C/C[C@@H]([C@@H](C)O)OC2=O)O[C@@H]1C`, for which the activity in test [1] is -16.7%; in test [3], -8.66%; in test [4] it was -8.05%. Further, the activity change, negative = inhibition in test [2] was -5.75% [at 29.8 µM].
